Counter-ions that a name gives are not always drawn. ± gives the standard deviation of the averaged measurements.
Tested on: E. coli TESEC Mtb Alr
Assay: growth (OD600 after 10 h); higher = more growth (less inhibition)
Conditions: compound 0.1 mM
Protocol: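 TESEC Mtb Alr E. coli, or the Alr+ wild-type control, in 384-well plates with Prestwick library compounds at 0.1 mM and 1% DMSO, across arabinose induction levels of 1E3 to 1E7 nM. Growth is read as OD600 after 10 h at 37 °C in triplicate biological replicates.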

[1] = arabinose 1000 nM, raw OD600 reference: median of DMSO wells 0.294, cell-free background 0.041
[2] = arabinose 10000 nM, raw OD600 reference: median of DMSO wells 0.264, cell-free background 0.041
[3] = arabinose 100000 nM, raw OD600 reference: median of DMSO wells 0.201, cell-free background 0.041
[4] = arabinose 1000000 nM, raw OD600 reference: median of DMSO wells 0.193, cell-free background 0.041
[5] = arabinose 10000000 nM, raw OD600 reference: median of DMSO wells 0.146, cell-free background 0.041

Structure (SMILES)	growth [1]	growth [2]	growth [3]	growth [4]	growth [5]
Cc1cccc(C)c1OCC(C)N (stereo not given) [Mexiletine hydrochloride]	0.276 ± 0.0054	0.262 ± 0.0058	0.223 ± 0.038	0.171 ± 0.0031	0.143 ± 0.0056
Cn1c(=O)c2c(ncn2CC(O)CO)n(C)c1=O (stereo not given) [Diprophylline]	0.271 ± 0.026	0.249 ± 0.013	0.197 ± 0.018	0.182 ± 0.0025	0.138 ± 0.0093
c1ccc(CC2=NCCN2)cc1 [Tolazoline hydrochloride]	0.301 ± 0.018	0.253 ± 0.0071	0.191 ± 0.0077	0.172 ± 0.0039	0.149 ± 0.0054
O=C(O)[C@H]1/C(=C/CO)O[C@@H]2CC(=O)N21 [Clavulanate potassium salt]	0.0502 ± 0.0035	0.0477 ± 0.0036	0.0582 ± 0.0016	0.195 ± 0.0057	0.0991 ± 0.0015
CC(C)(C)CC(C)(C)c1ccc(OCCOCC[N+](C)(C)Cc2ccccc2)cc1 [Benzethonium chloride]	0.0415 ± 0.0011	0.0413 ± 0.0002	0.0425 ± 0.0011	0.04103 ± 0.00021	0.0418 ± 0.00044
O=C(O)c1cccnc1 [Niacin]	0.346 ± 0.021	0.304 ± 0.0045	0.243 ± 0.0028	0.238 ± 0.0034	0.152 ± 0.0078
Nc1ccc(S(=O)(=O)Nc2cnc3ccccc3n2)cc1 [Sulfaquinoxaline sodium salt]	0.266 ± 0.02	0.171 ± 0.004	0.21 ± 0.0087	0.1074 ± 0.00085	0.137 ± 0.0051
O=c1[nH]cc(F)c(=O)[nH]1 [5-fluorouracil]	0.155 ± 0.012	0.148 ± 0.0051	0.0825 ± 0.0014	0.0827 ± 0.0053	0.08963 ± 0.00055
